# Screens as filed in PubChem BioAssay.
# aSyn 5UTR act = Activators via SNCA 5'UTR binding, MLPCN. alpha-synuclein 5'UTR reporter, activators screen. activity score, % (tested at 7.5 µM), hits read low. 7.1% of 300,000 active. AID 1814; in the data active means activity score below about -60%
# An asterisk follows results filed as active. Not all results are given here.
SMILES,aSyn 5UTR act
CCCc1cc(C(=O)Nc2ccc(CC)cc2)no1,-169*
COCCN1CCN(C(=O)c2cc(COc3ccc(Cl)cc3OC)on2)CC1,-120*
CC(=O)c1sc(-c2ccc(Cl)cc2)nc1C,-101*
CCCNC(=O)c1cc(-c2ccc(OC)cc2)on1,-160*
COc1ccc(NC(=O)c2oc3ccccc3c2NC(=O)C2CCCO2)cc1OC (stereo not given),-116*
Cc1c(NC(=O)c2cc(-n3cnnc3)ccc2Cl)cccc1-c1nc2ccccc2s1,-90*
COc1cc(C=C(c2nc3ccccc3s2)c2nc3ccccc3s2)cc(OC)c1O,-98*
COc1ccc(-c2cc(C(=O)OCC(=O)NC(C)C)c3ccccc3n2)cc1,-65*
CC(C)(C)n1cnc2cc(NCc3ccc(Br)cc3)ccc21,-92*
Cc1cccc(N=Nc2c(O)[nH]c3ccc(Br)cc23)c1,-72*
Cc1ccc2[nH]c(-c3cccc(F)c3)cc(=O)c2c1,81
NC(=O)c1ccccc1NC(=O)CCc1ccccc1,-113*
C/C(=N\NC(=O)c1ccccc1Cl)c1ccccn1,82
CC(=O)N(C)c1ccc(NC(=O)Nc2ccccc2C)cc1,-107*
CC(C)n1cc(NC(=O)c2cc(-c3ccccc3)on2)cn1,-218*
COc1cc2c(cc1OC)CN(c1ccc3ccccc3n1)CC2,-189*
Cn1cccc1/C=N/NC(=O)c1sc2ccccc2c1Cl,-80*
CSc1cccc(NC(=O)c2c(Cl)cnn2C)c1,-89*
COc1ccc(/C=C/c2nnc(NC(=O)C(C)(C)C)s2)cc1,-96*
COc1ccc(C2=NN(C(=O)COc3ncnc4ccccc34)C(c3ccco3)C2)cc1 (stereo not given),64
CCOC(=O)C1CCCCN1C(=O)CCc1c(C)nc2cc(-c3ccccc3)nn2c1C (stereo not given),76
Cc1cccc2nc(COc3ccc(-c4ccccc4)cc3)cn12,-121*
CSc1ccc(/C=N/Nc2ccc(Cl)c(C(=O)O)c2)cc1,-134*
O=C(Nc1ccc(Cl)cc1)c1ccc2c(=O)n3c(nc2c1)CCCCC3,-120*
Oc1ccc(/C=N/Nc2nccnc2Cl)c(O)c1,88
SMILES,aSyn 5UTR act
O=C(Nc1ccc(Cn2cccn2)cc1)c1ccc(COc2ccccc2Br)cc1,-107*
Cc1nc(OCC(C)C)c2sc3nc4c(cc3c2n1)COC(C)(C)C4,-130*
CCCCc1ccc(-c2nc(N)n[nH]2)cc1,-100*
Cc1ccc(C(=O)c2c3ccccc3[n+]([O-])n2[C@@H](C)C(N)=O)cc1,-87*
CN1CCN(c2ccc(-c3cccc(NC(=O)COc4ccc(Cl)cc4)c3)nn2)CC1,-131*
c1ccc(-c2noc(-c3ccncc3)n2)nc1,-62*
CCC(CC)NC(=O)c1cc2c(C)nn(Cc3ccccc3Cl)c2s1,71
CC1CCc2c(sc(NC(=O)CSc3ncn[nH]3)c2C#N)C1 (stereo not given),91
CCCCN1C(=O)/C(=C/C=C2\SCCN2C)SC1=S,-121*
Cc1cc(C(=O)CSc2nnnn2C)c(C)n1-c1cccc(F)c1,-131*
Cc1ccsc1/C=N/N1CCN(c2ccccc2)CC1,-148*
COc1cc2nc(Nc3ccc(C)c(C)c3)nc(N)c2cc1OC,-131*
c1ccc(-c2nnsc2Sc2ccccn2)cc1,-91*
O=C(N/N=C/c1cccc(OCc2ccccc2)c1)c1cccs1,-72*
COc1ccc(OCCN2C(=O)c3cccc(N)c3C2=O)cc1,-98*
Cc1csc(NC(=O)c2cccc(C)c2C)n1,-155*
Cc1csc(NC(=O)NCC2CCCC(CNC(=O)Nc3nc(C)cs3)C2)n1 (stereo not given),-66*
CC(=O)c1ccc(Nc2nc(-c3cccnc3)cs2)cc1,-130*
Nc1c(C(=O)c2ccccc2)oc2ccc([N+](=O)[O-])cc12,-110*
Clc1ccc(-n2nnc(-c3ncc[nH]3)n2)cc1Cl,-171*
Cc1cnc(NC(=O)COc2ccccc2Cl)s1,82
Cc1csc(NC(=O)c2nc3nc(C)cc(C)n3n2)n1,-90*
CN[C@H]1CCc2cc(OC)c(OC)c(OC)c2-c2ccc(N(C)CC(OC)OC)c(=O)cc21,70
c1ccc2sc(N3CCOCC3)nc2c1,-65*
COc1ccccc1C(=O)N/N=C/c1ccc2c(c1)OCO2,-173*
SMILES,aSyn 5UTR act
Fc1ccc(-n2nnc(-c3cnc4ccccc4c3)n2)cc1,94
O=C(CSc1nnc(-c2ccccc2F)o1)N1CCCC1,-76*
CC(=O)Nc1cccc(NC(=O)c2cc3ccccc3o2)c1,-92*
O=c1c2ccccc2nc(N/N=C/c2c(O)ccc3ccccc23)n1O,82
CN(CC1COc2ccccc2O1)C(=O)c1ccc(N(C)C)cc1 (stereo not given),-62*
COc1ccc(/C(N)=N/OC(=O)CSc2ccccc2)cc1OC,-125*
Cc1cc(C)c([N+](=O)[O-])cc1-c1ccc(/C=N/c2c(-c3ccco3)nc3ccccn23)o1,-92*
CCc1ccc(C(=O)CCC2CCCCC2=O)cc1 (stereo not given),-130*
O=[N+]([O-])c1cc(Cl)ccc1-c1nc(-c2ccccc2)no1,-181*
COc1ccc(-n2c(=S)[nH]c3cc(C(=O)Nc4ccc(C)c(F)c4)ccc3c2=O)c(OC)c1,-73*
CN1CCN(S(=O)(=O)c2ccc(Br)c3nsnc23)CC1,-70*
CC(=O)Nc1sc(NC(=O)c2ccc(Cl)cc2)nc1-c1cccs1,-73*
CCCC(=O)NC(c1ccccc1OC)c1ccc2cccnc2c1O (stereo not given),124
O=C(Cc1ccc(Br)cc1)c1ccc(O)cc1O,-121*
O=C1Nc2cc(Cl)c(Cl)cc2N(O)N1c1ccc(Cl)cc1,-149*
O=C(/C=C/c1ccc2c(c1)OCO2)Nc1nc2ccc(F)cc2s1,-110*
COc1ccccc1N1CCN(/N=C/c2cccc(O)c2)CC1,-111*
Cc1ccc(NC(=O)C2CCC(CNc3c(N4CCC(C)CC4)c(=O)c3=O)CC2)cc1F (stereo not given),61
COc1ccc(Nc2nc(-c3cccs3)cs2)cc1,-205*
O=C(Nc1ccc(Cl)cc1F)c1ccccc1Br,-207*
COc1ccc(C2=NN(C(N)=S)C(c3ccco3)C2)cc1 (stereo not given),-87*
Cc1ccc(C(=O)NC(=C(Cl)Cl)S(=O)(=O)c2ccc(C)cc2)cc1,-72*
Cc1cc(NC(=O)c2ccc3c(c2)OCCO3)ccc1NC(=O)c1ccco1,-66*
Cn1ncc(Br)c1C(=O)Nc1ccc(Br)cn1,-89*
O=C(CSc1nncs1)Nc1ccc2c(c1)OCCO2,-102*
SMILES,aSyn 5UTR act
Cc1cccc(C(=O)Nc2ccc(C(=O)/C=C/c3ccncc3)cc2)c1,-160*
O=[N+]([O-])c1cccc2ccc(/C=C/c3cccc(Br)c3)nc12,-107*
Cc1occc1C(=O)Nc1ccc(Br)cc1F,-165*
CCOc1ccc2nc(NC(=O)c3cnc(C)cn3)sc2c1,-68*
O=C(Nc1cccc2ccccc12)c1cnccn1,-96*
Cn1c(N)c(C(=O)/C=C/c2ccccc2)c(=O)[nH]c1=O,-140*
CCc1ccc(CCC(=O)Nc2ccccc2C(=O)O)o1,-85*
O=C(CCCc1ccccc1)Nc1cccc([N+](=O)[O-])c1,-161*
